Experimental data: the supplement of paper PMC6089552
Out of some 3,200 compounds screened, about 300 (9.4%) showed activity. For the sample, actives were picked, then their nearest neighbours and some compounds at random.

Tested on: A673/TR/shEF
Experiment: cell viability (LOESS-normalised, relative to median of negative controls) (log2 ratio); higher = more viable cells (less compound effect), active = hit call of the paper (over 3 MAD below the median)
Conditions: treatment time: 72 h
How it was run: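 For three days, A673/TR/shEF Ewing sarcoma cells in 384-well plates (1,500 per well) were treated with library compounds at two or more concentrations or with DMSO controls, after doxycycline had been added or withheld 24 h beforehand to induce EWS-FLI1 shRNA knockdown. Viability was read by CellTiter-Glo luminescence on an Envision reader. The data were LOESS-corrected per plate, divided by the median of negative controls and log2-transformed.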

[1] = 0.25 µM, library screen: screen1, EWS-FLI1 expression: high (no doxycycline)
[2] = 0.25 µM, library screen: screen1, EWS-FLI1 expression: low (doxycycline-induced shRNA knockdown)
[3] = 2.5 µM, library screen: screen1, EWS-FLI1 expression: high (no doxycycline)
[4] = 2.5 µM, library screen: screen1, EWS-FLI1 expression: low (doxycycline-induced shRNA knockdown)
[5] = 0.025 µM, library screen: screen1, EWS-FLI1 expression: high (no doxycycline)
[6] = 0.025 µM, library screen: screen1, EWS-FLI1 expression: low (doxycycline-induced shRNA knockdown)
[7] = 25 µM, library screen: screen1, EWS-FLI1 expression: high (no doxycycline)
[8] = 25 µM, library screen: screen1, EWS-FLI1 expression: low (doxycycline-induced shRNA knockdown)
[9] = 0.25 µM, library screen: screen2, EWS-FLI1 expression: high (no doxycycline)
[10] = 0.25 µM, library screen: screen2, EWS-FLI1 expression: low (doxycycline-induced shRNA knockdown)
[11] = 2.5 µM, library screen: screen2, EWS-FLI1 expression: high (no doxycycline)
[12] = 2.5 µM, library screen: screen2, EWS-FLI1 expression: low (doxycycline-induced shRNA knockdown)

Measured: cell viability (log2)

NC(N)=NCCC[C@H](N[C@H](CCC(=O)O)C(=O)O)C(=O)O
inactive: [1] 0.0848 | [2] 0.0238 | [3] 0.123 | [4] 0.0291

C/C(=C\C(=O)Nc1ccccc1C(=O)O)c1ccc2ccccc2c1
inactive: 0.103 µM, library screen: screen3, EWS-FLI1 expression: high (no doxycycline) 0.0459 | 0.103 µM, library screen: screen3, EWS-FLI1 expression: low (doxycycline-induced shRNA knockdown) 0.0279 | 0.308 µM, library screen: screen3, EWS-FLI1 expression: high (no doxycycline) -0.00745 | 0.308 µM, library screen: screen3, EWS-FLI1 expression: low (doxycycline-induced shRNA knockdown) -0.00325 | 0.926 µM, library screen: screen3, EWS-FLI1 expression: high (no doxycycline) -0.0219 | 0.926 µM, library screen: screen3, EWS-FLI1 expression: low (doxycycline-induced shRNA knockdown) 0.0436 | 2.8 µM, library screen: screen3, EWS-FLI1 expression: high (no doxycycline) 0.00499 | 2.8 µM, library screen: screen3, EWS-FLI1 expression: low (doxycycline-induced shRNA knockdown) -1.3e-05 | 8.3 µM, library screen: screen3, EWS-FLI1 expression: high (no doxycycline) -0.0171 | 8.3 µM, library screen: screen3, EWS-FLI1 expression: low (doxycycline-induced shRNA knockdown) 0.0177 | 25 µM, library screen: screen3, EWS-FLI1 expression: high (no doxycycline) 0.0665 | 25 µM, library screen: screen3, EWS-FLI1 expression: low (doxycycline-induced shRNA knockdown) 0.0416

O=P(O)(O)C(O)c1ccc2ccccc2c1 (stereo not drawn)
inactive: [5] 0.0997 | [6] 0.0649 | [1] 0.143 | [2] -0.0248 | [3] 0.0554 | [4] 0.0311 | [7] 0.0292 | [8] 0.0551

C=CC(=O)c1ccc2ccccc2c1
inactive: [6] 0.0903 | [2] 0.00371 | [4] 0.198 | [8] -0.0301
0.279: [5]
0.286: [1]
active: [3] -0.264 | [7] -0.287

NC(=O)c1cc[n+](CC2=C(C(=O)O)N3C(=O)[C@@H](NC(=O)C(c4ccccc4)S(=O)(=O)O)[C@H]3SC2)cc1 (stereo partly drawn)
inactive: [1] -0.0396 | [2] 0.081 | [3] -0.00797 | [4] 0.0119

CN1CCN(c2nc3ccccn3c(=O)c2/C=C2\SC(=S)N(C)C2=O)CC1
inactive: [1] 0.017 | [2] -0.00298 | [3] 0.0372 | [4] -0.00837

COc1cc(O)c2c(=O)cc(-c3ccc(OC)c(O)c3)oc2c1
inactive: [1] 0.0474 | [2] 0.00819 | [3] 0.132 | [4] 0.0369

COc1ccc(-c2cc(=O)c3c(O)cc(O)cc3o2)cc1O
inactive: [1] -0.0193 | [2] -0.536 | [3] -0.0793 | [4] 0.0681

COc1ccc(-c2cc(=O)c3c(O)cc(O[C@@H]4O[C@H](CO[C@@H]5O[C@@H](C)[C@H](O)[C@@H](O)[C@H]5O)[C@@H](O)[C@H](O)[C@H]4O)cc3o2)cc1O
active: [1] -0.0892 | [3] -0.0968
inactive: [2] 0.0382 | [4] 0.0709

COc1ccc(-c2cc(=O)c3c(O)c(OC)c(OC4OC(COC5OC(C)C(O)C(O)C5O)C(O)C(O)C4O)cc3o2)cc1 (stereo not drawn)
inactive: [1] 0.0877 | [2] 0.0838 | [3] 0.171 | [4] 0.116

COc1ccc(-c2cc(=O)c3c(O)cc(O[C@@H]4O[C@H](CO[C@@H]5O[C@@H](C)[C@H](O)[C@@H](O)[C@H]5O)[C@@H](O)[C@H](O)[C@H]4O)cc3o2)cc1
inactive: [1] 0.0703 | [2] 0.0696 | [3] 0.0879 | [4] 0.0994

COc1ccc(-c2cc(=O)c3c(O)c(OC)c(OC)cc3o2)cc1O
active: [3] -0.654
inactive: [1] -0.076 | [2] -0.0378 | [4] -0.145

COC(=O)C(O)[C@H]1C(C)(C)[C@@H](OC(C)=O)[C@@H]2CC3=C4CC(=O)O[C@@H](c5ccoc5)[C@]4(C)CCC3[C@@]1(C)C2=O (stereo partly drawn)
inactive: [1] 0.11 | [2] 0.119 | [3] 0.15 | [4] 0.0885

CC(=O)O[C@H]1CC[C@@]2(C)C(=CC[C@H]3[C@@H]4CC[C@H]([C@H](C)CCCC(C)C)[C@@]4(C)CC[C@@H]32)C1
inactive: [1] 0.0694 | [2] 0.0487 | [3] 0.14 | [4] 0.0189

O=C(O)C1CC(C2CCCCN2)CN2CCCCC12 (stereo not drawn)
inactive: [1] 0.039 | [2] 0.0346 | [3] 0.146 | [4] 0.0208

CC(N)=NCCC[C@H](N)C(=O)O
inactive: [9] 0.0627 | [10] 0.0753 | [11] -0.0275 | [12] 0.0731

COc1ccccc1CNC(=O)CN(c1ccc(Cl)cc1)S(C)(=O)=O
inactive: [1] -0.0129 | [2] 0.0689 | [3] 0.0751 | [4] 0.0379

C=C1CCC(C2CC(=O)OC2=O)C(=O)CCC2C1CC2(C)C (stereo not drawn)
inactive: [1] 0.1 | [2] 0.128 | [3] 0.0855 | [4] 0.0593

Cc1nnc(SCC(=O)N2c3ccccc3-c3c(ssc3=S)C2(C)C)s1
inactive: [1] 0.0582 | [2] 0.0648 | [3] 0.115 | [4] 0.255

CC(C)=CCC/C(C)=C/C=C/C(C)=C/C=C/C(C)=C/C=C/C=C(C)/C=C/C=C(C)/C=C/C=C(\C)CCC=C(C)C
inactive: [1] 0.149 | [2] 0.105 | [3] 0.156 | [4] 0.123

CC(=O)O[C@@H]1CC2C(C)(C)C=CC(=O)[C@]2(C)C2CC[C@@]3(C)[C@H](c4ccoc4)OC(=O)C4OC43[C@@]21C (stereo partly drawn)
inactive: [1] 0.059 | [2] 0.0804 | [3] 0.118 | [4] 0.149

NC1(C(=O)O)CCCCC1
inactive: [9] 0.0492 | [10] 0.114 | [11] -0.0212 | [12] 0.0608

NC1(C(=O)O)CC1
inactive: [1] 0.064 | [2] 0.0956 | [3] 0.122 | [4] 0.0925 | [11] 0.123 | [12] 0.0434
active: [9] -0.141 | [10] -0.0707

NC1(C(=O)O)CCCC1
inactive: [1] 0.102 | [2] 0.137 | [3] 0.134 | [4] 0.192

CN(C)C(=O)/C(=C\c1cccc(Br)c1)NC(=O)c1ccccc1
inactive: [1] 0.0622 | [2] 0.0915 | [3] 0.179 | [4] 0.181

O=C(O)c1cc2c(Cl)cc(Cl)cc2[nH]1
inactive: [1] 0.105 | [2] 0.0244 | [3] 0.0763 | [4] 0.0336

NCC1OC(OC2C(N)CC(N)C(OC3OC(CO)C(O)C(N)C3O)C2O)C(N)C(O)C1O (stereo not drawn)
inactive: [1] 0.0483 | [2] 0.0336 | [3] 0.164 | [4] 0.0237
